From PubChem BioAssay (Tox21)
Results filed as inconclusive are left out. The source made the active and inactive calls. Unless noted, calls follow the shape of the dose curve; as a rule, active = well fitted curve in the direction sought with a large enough effect in the repeat runs; inconclusive = weak or mixed curves; inactive = no such curve, though single readings can be large; an effect the other way counts as inactive or inconclusive.

Tests used:
[1] = target: Thyrotropin receptor (Homo sapiens) (UniProt P16473); experiment: qHTS assay to identify small molecule agonists of the thyroid stimulating hormone receptor (TSHR) signaling pathway (AID 1224843; calls by dose curve; also: nearly all actives have a fitted effect of over 45% in size)
Chain of Thyrotropin receptor (Homo sapiens) (P16473 whole entry, looked up): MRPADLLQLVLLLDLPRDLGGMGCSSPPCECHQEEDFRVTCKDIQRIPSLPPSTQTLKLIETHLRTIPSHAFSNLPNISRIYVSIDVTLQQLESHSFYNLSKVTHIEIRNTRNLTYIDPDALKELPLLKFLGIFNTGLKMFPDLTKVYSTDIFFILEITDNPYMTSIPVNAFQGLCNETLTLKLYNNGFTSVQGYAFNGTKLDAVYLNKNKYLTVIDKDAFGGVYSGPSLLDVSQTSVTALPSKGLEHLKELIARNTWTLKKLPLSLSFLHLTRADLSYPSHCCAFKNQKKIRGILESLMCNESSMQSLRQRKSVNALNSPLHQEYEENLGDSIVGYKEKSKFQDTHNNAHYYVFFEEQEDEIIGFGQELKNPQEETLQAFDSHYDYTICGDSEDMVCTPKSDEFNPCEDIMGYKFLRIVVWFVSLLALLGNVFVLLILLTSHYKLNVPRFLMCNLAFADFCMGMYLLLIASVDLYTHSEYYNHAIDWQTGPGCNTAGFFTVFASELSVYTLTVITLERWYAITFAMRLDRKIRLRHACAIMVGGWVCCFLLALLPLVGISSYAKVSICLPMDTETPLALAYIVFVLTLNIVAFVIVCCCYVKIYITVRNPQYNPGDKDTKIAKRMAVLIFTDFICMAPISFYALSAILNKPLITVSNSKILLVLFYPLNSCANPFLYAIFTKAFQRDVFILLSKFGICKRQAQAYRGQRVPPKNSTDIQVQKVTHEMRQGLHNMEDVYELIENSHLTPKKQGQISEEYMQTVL
In short: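 TSHR-expressing HEK293 cells (800 per well) were exposed to compounds for 30 min at room temperature. cAMP was then detected by HTRF competition with cAMP-d2 and anti-cAMP cryptate, read after 1 h at room temperature. Fifteen concentrations, triplicate.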

[2] = qHTS assay to identify small molecule agonists of the hypoxia (HIF-1) signaling pathway - cell viability counter screen (AID 1224844; calls by dose curve; also: nearly all actives have a fitted effect of over 50% in size)
In short: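 ME-180 HRE-bla cells, 2,000/well, 0.5% dialyzed FBS; 5 hr settle, 17 hr compound at 37C/5% CO2; CCF4-AM reporter read first, then CellTiter-Glo luminescence after 30 min RT.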

[3] = qHTS assay to identify small molecule agonists of H2AX (AID 1224845; active = well fitted activation curve with a large enough effect in the signal ratio in the repeat runs, not every such curve was filed as active; the % refers to the signal ratio)
In short: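 Wild-type CHO-K1 cells plated overnight, then exposed 3 hr at 37C to compounds at 15 concentrations (0.76% DMSO). Lysed, then HTRF anti-pH2AX(S139)-cryptate/anti-H2AX-d2 detection after 24 hr at room temperature; emissions 665 and 620 nm.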

[4] = qHTS assay to identify small molecule agonists of the hypoxia (HIF-1) signaling pathway (AID 1224846; active = well fitted activation curve with a large enough effect in the signal ratio in the repeat runs, not every such curve was filed as active; the % refers to the signal ratio)
In short: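 Cell line: CellSensor HRE-bla ME-180; 2,000 cells/well; 0.5% dialyzed FBS; 5 h preincubation; DMSO compound pin transfer; 17 h, 37C, 5% CO2; CCF4-AM added; bla FRET signal scored for activation.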

[5] = qHTS assay to identify small molecule agonists of H2AX - cell viability counter screen (AID 1224847; calls by dose curve; also: top concentration of the series differs between compounds; nearly all actives have a fitted effect of over 30% in size)
In short: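 Wild-type CHO-K1 cells (10% FBS medium) were plated overnight at 37C, exposed to compounds at 15 concentrations for 3 hr at 37C (0.76% DMSO final), and viability was read as CellTiter-Glo luminescence after 30 min at room temperature.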

[6] = qHTS RealTime-Glo MT Cell Viability Assay in HepG2 cells - 24 hour (AID 1224867); also: nearly all actives have a fitted effect of over 50% in size
In short: (§1)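 Cell number in HepG2 cultures estimated from NanoLuc luminescence generated by metabolic reduction of a prosubstrate by living cells. The homogeneous, nonlytic format allowed repeated reads at 0, 8, 16, 24, 32 and 40 h of compound exposure.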

[7] = qHTS RealTime-Glo MT Cell Viability Assay in HEK293 cells - 32 hour (AID 1224868); also: top concentration of the series differs between compounds; nearly all actives have a fitted effect of over 50% in size
In short: (§2)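 Homogeneous bioluminescent viability format in HEK293 cells (600 cells/well). Following 5 h at 37 C/5% CO2, 23 nL compound was pintooled; the signal was measured repeatedly during 40 h incubation.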

[8] = A CellTox Green Cytotoxicity Assay to monitor cytotoxicity in HEK293 cells - 0 hour (AID 1224869); also: nearly all actives have a fitted effect of over 50% in size
In short: (§3)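 Nonlytic real-time cytotoxicity: HEK293 + CellTox Green reagent plated, 5 h preincubation, pintool compound addition (23 nL in DMSO), 37 C for 40 h, fluorescence measured at successive time points.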

[9] = qHTS RealTime-Glo MT Cell Viability Assay in HepG2 cells - 40 hour (AID 1224870); also: nearly all actives have a fitted effect of over 50% in size
In short: (§4)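 HepG2 cells mixed with RealTime-Glo MT reagents (NanoLuc plus cell-permeant prosubstrate) were seeded at 600 cells/well, incubated 5 h at 37 C/5% CO2, then pinned with compounds in DMSO; nonlytic luminescence tracked viability during 40 h treatment.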

[10] = A CellTox Green Cytotoxicity Assay to monitor cytotoxicity in HEK293 cells - 40 hour (AID 1224871); also: nearly all actives have a fitted effect of over 45% in size
In short: as §3

[11] = qHTS RealTime-Glo MT Cell Viability Assay in HEK293 cells - 16 hour (AID 1224872)
In short: as §2

[12] = qHTS RealTime-Glo MT Cell Viability Assay in HepG2 cells - 8 hour (AID 1224873); also: nearly all actives have a fitted effect of over 55% in size
In short: as §4

[13] = qHTS RealTime-Glo MT Cell Viability Assay in HEK293 cells - 40 hour (AID 1224874); settings: RealTime-Glo luminescence; max response: stronger effect = lower value; also: nearly all actives have a fitted effect of over 50% in size
In short: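 Cells were seeded together with NanoLuc luciferase and a prosubstrate that viable cells reduce to a luciferase substrate. After a 5 h incubation at 37 C/5% CO2, compounds were added and luminescence was measured repeatedly during 40 h of treatment.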

[14] = A CellTox Green Cytotoxicity Assay to monitor cytotoxicity in HEK293 cells - 24 hour (AID 1224875); also: nearly all actives have a fitted effect of over 45% in size
In short: as §3

[15] = A CellTox Green Cytotoxicity Assay to monitor cytotoxicity in HepG2 cells - 16 hour (AID 1224876); also: nearly all actives have a fitted effect of over 45% in size
In short: (§5)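 Read-out is fluorescence of a cyanine dye excluded from live cells that stains DNA of dead HepG2 cells, with signal proportional to cytotoxicity. Plates were read at 0, 8, 16, 24, 32 and 40 h after compound addition.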

[16] = qHTS RealTime-Glo MT Cell Viability Assay in HepG2 cells - 32 hour (AID 1224877); also: nearly all actives have a fitted effect of over 55% in size
In short: as §1

[17] = A CellTox Green Cytotoxicity Assay to monitor cytotoxicity in HepG2 cells - 24 hour (AID 1224878); also: nearly all actives have a fitted effect of over 45% in size
In short: as §5

[18] = A CellTox Green Cytotoxicity Assay to monitor cytotoxicity in HepG2 cells - 40 hour (AID 1224879); also: nearly all actives have a fitted effect of over 40% in size
In short: as §5

[19] = qHTS assay to identify small molecule antagonists of the estrogen related receptor (ERR) signaling pathway from Tox21 library (AID 1224848); also: nearly all actives have a fitted effect of over 50% in size
In short: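 Cells: ERR line, 2,000/well; 6 h preincubation 37 C/5% CO2. Cpd in DMSO via pin tool; 18 h, 37 C. ONE-Glo, 30 min RT, luminescence.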

[20] = qHTS assay to identify small molecule agonists of the estrogen related receptor (ERR) signaling pathway from Tox21 library (AID 1224849; calls by dose curve; also: nearly all actives have a fitted effect of over 15% in size); settings: ERR reporter cell line, ONE-Glo luciferase, 18 h; at 92.4 µM (top of the series) unless noted
In short: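 ERR cells, 6 h pre-incubation 37 C/5% CO2; cpd in DMSO pinned; 18 h 37 C; ONE-Glo added, 30 min RT; luminescence read. Agonist mode, qHTS.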
% is scaled to controls: 0 for no effect and ±100 for the full control effect.

CC(=O)OC(C)OC(C)=O
inactive: Potency [1] | Potency [2] | Potency [3] | outcome [4] | Potency [5] | Potency [6] | Potency [7] | Potency [8] | Potency [9] | Potency [10] | Potency [11] | outcome [12] | max response [13] 0.965% | Potency [14] | Potency [15] | Potency [16] | Potency [17] | Potency [18]

CCCCCCCCCCCCCCCCOP(=O)([O-])OCC[N+](C)(C)C
inactive: Potency [1] | Potency [2] | Potency [3] | outcome [4] | Potency [5] | Potency [19] | Potency [6] | Potency [7] | Potency [9] | Potency [10] | Potency [11] | outcome [12] | max response [13] -6.12% | Potency [14] | Potency [16]

COC(C)CCO (stereo not drawn)
inactive: Potency [1] | Potency [2] | Potency [3] | outcome [4] | Potency [5] | Potency [6] | Potency [7] | Potency [8] | Potency [9] | Potency [10] | Potency [11] | outcome [12] | max response [13] 6.13% | Potency [14] | Potency [15] | Potency [16] | Potency [18]

CN1CCN(C2=Nc3cc(F)ccc3Cc3ccccc32)CC1
inactive: Potency [1] | Potency [2] | Potency [3] | outcome [4] | Potency [5] | Potency [19] | activity change, positive = activation [20] 0.425% [at 42.5 µM] | Potency [6] | Potency [8] | Potency [9] | Potency [10] | Potency [11] | outcome [12] | Potency [14] | Potency [15] | Potency [16] | Potency [18]

CCOC(=O)[C@H](CCc1ccccc1)N[C@@H](C)C(=O)N1Cc2cc(OC)c(OC)cc2C[C@H]1C(=O)O
inactive: Potency [1] | Potency [2] | Potency [3] | outcome [4] | Potency [5] | Potency [6] | Potency [7] | Potency [8] | Potency [11] | outcome [12] | max response [13] 3.96% | Potency [14] | Potency [15] | Potency [16] | Potency [17] | Potency [18]

CCCCCCn1c(=O)c2c(ncn2C)n(C)c1=O
inactive: Potency [1] | Potency [2] | Potency [3] | outcome [4] | Potency [5] | Potency [19] | activity change, positive = activation [20] -1.88% [at 42.5 µM] | Potency [6] | Potency [7] | Potency [10] | Potency [11] | max response [13] -1.75% | Potency [14] | Potency [15] | Potency [16] | Potency [17] | Potency [18]

Cc1cn([C@@H]2O[C@H](CO)[C@@H](O)[C@@H]2F)c(=O)[nH]c1=O
inactive: Potency [1] | Potency [2] | Potency [3] | outcome [4] | Potency [5] | Potency [6] | Potency [7] | Potency [8] | Potency [9] | Potency [11] | outcome [12] | max response [13] -1.92% | Potency [14] | Potency [15] | Potency [16] | Potency [17] | Potency [18]

Cc1c(N)cccc1N
inactive: Potency [1] | Potency [2] | Potency [3] | outcome [4] | Potency [5] | Potency [6] | Potency [7] | Potency [8] | Potency [10] | Potency [11] | outcome [12] | max response [13] 12.2% | Potency [14] | Potency [15] | Potency [16] | Potency [17] | Potency [18]

CC(=O)Nc1ccc(C)c(Cl)c1
inactive: Potency [1] | Potency [2] | Potency [3] | outcome [4] | Potency [5] | Potency [6] | Potency [7] | Potency [8] | Potency [9] | Potency [11] | outcome [12] | max response [13] -13.2% | Potency [14] | Potency [15] | Potency [16] | Potency [17] | Potency [18]

O=C(O)c1cccc(Cl)c1Cl
inactive: Potency [1] | Potency [2] | Potency [3] | outcome [4] | Potency [5] | Potency [6] | Potency [7] | Potency [8] | Potency [9] | Potency [10] | Potency [11] | outcome [12] | max response [13] -7.63% | Potency [14] | Potency [15] | Potency [16] | Potency [18]

CCC(=O)Nc1ccc(O)cc1
inactive: Potency [1] | Potency [2] | Potency [3] | outcome [4] | Potency [5] | Potency [6] | Potency [7] | Potency [8] | Potency [11] | outcome [12] | max response [13] 2.18% | Potency [14] | Potency [15] | Potency [16] | Potency [17] | Potency [18]

COC(=O)C(C)O (stereo not drawn)
inactive: Potency [1] | Potency [2] | Potency [3] | outcome [4] | Potency [5] | Potency [6] | Potency [7] | Potency [8] | Potency [9] | Potency [10] | Potency [11] | outcome [12] | max response [13] 3.12% | Potency [14] | Potency [15] | Potency [16] | Potency [17] | Potency [18]

COC(=O)c1ccc2cc(C(=O)OC)ccc2c1
inactive: activation [1] 2.3% [at 19 µM] | activity change, negative = cytotoxicity [2] 1.66% [at 15.8 µM] | activation (H2AX phosphorylation) [3] 0.148% [at 31.6 µM] | activation [4] -0.33% [at 15.8 µM] | activity change, negative = cytotoxicity [5] 2.5% [at 31.6 µM] | activity, negative = inhibition [19] 23.9% [at 19 µM] | activity change, negative = cytotoxicity [6] 2.88% [at 15.8 µM] | activity change, negative = cytotoxic [7] -1.06% [at 15.8 µM] | cytotoxicity [8] 2.02% [at 15.8 µM] | activity change, negative = cytotoxic [9] -0.864% [at 15.8 µM] | cytotoxicity increase [10] 3.01% [at 15.8 µM] | activity change, negative = cytotoxicity [11] -1.54% [at 15.8 µM] | viability change, negative = cytotoxic [12] 6.16% [at 15.8 µM] | max response [13] -1.06% | activity change [14] 4.58% [at 15.8 µM, stronger effect = higher value] | cytotoxicity increase [15] -13.5% [at 15.8 µM] | activity change, negative = cytotoxic [16] 0.0732% [at 15.8 µM] | cytotoxicity [17] -14.4% [at 15.8 µM] | cytotoxicity increase [18] -18% [at 15.8 µM]

CN(C)Cc1ccccc1
inactive: Potency [1] | Potency [2] | Potency [3] | outcome [4] | Potency [5] | Potency [6] | Potency [7] | Potency [9] | Potency [10] | Potency [11] | outcome [12] | max response [13] 7.47% | Potency [14] | Potency [15] | Potency [16] | Potency [17] | Potency [18]
